In general, AC50 refers to the concentration at which the activity in the assay is half-maximal.

Data on 14 compounds can be found in PubChem BioAssay (EPA / NIEHS).

Molecules are shown by their SMILES. Where “and” joins values, the source holds several entries; their conditions need not be identical. Equal entries are not always repeated. Inconclusive results are not listed. Where a structure was tested more than once in an assay, its records may differ in their call. Calls of active or inactive are those of the source. The calls were made as follows: active = hit-call score of the fitted dose curve at least 0.9, where 1 is the maximum; inconclusive = response in the unintended direction; inactive = score below 0.9.

Test [1] deals with human Esterase Plasma (ES), BCHE (gene 590) (UniProt P06276). The test can be described thus: NVS_ENZ_hES: NovaScreen (NVS) Enzymatic Assay for human Esterase Plasma (ES) (AID 2283157). The method, boiled down:
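Human plasma-derived enzyme, cell-free, colorimetric readout at 0.25 h. Primary screen 25 uM in duplicate; hits (e.g. ≥30% inhibition) rerun singleton up to 50 uM. DMSO = negative control/baseline.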

The target in test [2] is human Dual Specificity Protein Phosphatase 3 (DUSP3), DUSP3 (gene 1845) (UniProt P51452). The test can be described thus: NVS_ENZ_hDUSP3: NovaScreen (NVS) Enzymatic Assay for human Dual Specificity Protein Phosphatase 3 (DUSP3) (AID 2283152).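 Also: phosphatase activity of recombinant human DUSP3 on a fluorogenic substrate without cells.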 Summed up:
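Cell-free fluorescence-intensity enzyme activity assay with recombinant protein and substrate; loss of signal fitted relative to DMSO baseline. Primary screen in duplicate at 25 uM, actives then run in concentration series; measured 0 h after dosing.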

The target of test [3] is human Ephrin type-B Receptor 1 (EphB1), EPHB1 (gene 2047) (UniProt P54762). The experiment in a line: NVS_ENZ_hEphB1: NovaScreen (NVS) Enzymatic Assay for human Ephrin type-B Receptor 1 (EphB1) (AID 2283154). Summed up: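 Recombinant EphB1 activity read by fluorescence after mobility-shift separation of product from substrate, 1 h post-dosing. Compounds screened in duplicate at 25 uM; inhibition scored as signal loss relative to DMSO.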

Test [4] addresses human Acid Phosphatase 1 (ACP1), ACP1 (gene 52) (UniProt P24666). The experiment in a line: NVS_ENZ_hACP1: NovaScreen (NVS) Enzymatic Assay for human Acid Phosphatase 1 (ACP1) (AID 2283136). The method, boiled down: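 Cell-free fluorescence read-out of phosphatase activity, substrate and product separated by mobility shift, taken 1.5 h after compound addition; protein produced in Sf9. Single 25 uM duplicate screen, followed by concentration series for actives, scored as signal loss relative to DMSO.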

Test [5] concerns the target human AKT serine/threonine Kinase 1 (AKT1), AKT1 (gene 207) (UniProt P31749). The test can be described thus: NVS_ENZ_hAKT1: NovaScreen (NVS) Enzymatic Assay for human AKT serine/threonine Kinase 1 (AKT1) (AID 2283138). The method, boiled down: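 Fluorescence and mobility-shift readout of kinase activity, taken 1 h post-dosing in a cell-free format with recombinant protein. Primary screen at 25 uM in duplicate; hits (e.g. 30% inhibition) retested in concentration series topping at 50 uM.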

The next test has as its target Caspase-3 (Homo sapiens) (UniProt P42574). The experiment in a line: NVS_ENZ_hCASP3: NovaScreen (NVS) Enzymatic Assay for human Caspase 3 (CASP3) (AID 2283139). The method, boiled down: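 Single-concentration screening at 25 uM in duplicate, with concentration-response follow-up to a 50 uM maximum for chemicals passing the threshold. Caspase-3 (human, E. coli-expressed) activity was read as substrate fluorescence after 1 h, with loss of signal relative to DMSO.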

Test [6] has as its target human Beta-secretase (BACE), BACE1 (gene 23621) (UniProt P56817). The experiment in a line: NVS_ENZ_hBACE: NovaScreen (NVS) Enzymatic Assay for human Beta-secretase (BACE) (AID 2283140).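 Also: hits are inhibitors that reduce fluorescent substrate signal versus DMSO.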 The method, boiled down:
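SF9-expressed enzyme, cell-free; fluorescent substrate readout after 1 h. Screened at 25 uM single concentration, duplicate; hits retested in concentration series. Activity relative to DMSO baseline, loss-of-signal.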

For test [7], the target named is human AKT serine/threonine Kinase 2 (AKT2), AKT2 (gene 208) (UniProt P31751). The test can be described thus: NVS_ENZ_hAKT2: NovaScreen (NVS) Enzymatic Assay for human AKT serine/threonine Kinase 2 (AKT2) (AID 2283141). The method, boiled down:
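Cell-free fluorescence/electrophoretic mobility shift readout of recombinant human AKT2 activity, 1 h after chemical dosing. Duplicate primary screen at 25 uM, then singleton concentration-response up to 50 uM; loss of signal versus DMSO baseline.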

The target of test [8] is human Caspase 4 (CASP4), CASP4 (gene 837) (UniProt P49662). The experiment in a line: NVS_ENZ_hCASP4: NovaScreen (NVS) Enzymatic Assay for human Caspase 4 (CASP4) (AID 2283143). Summed up:
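Compounds were first tested in duplicate at 25 uM, and hits were titrated singly to a 50 uM maximum. Recombinant protease from E. coli was read by fluorescence 2 h post-dose, and activity loss was fitted against the DMSO baseline.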

The target of another test is CDK2 (gene 1017) (UniProt P24941). The experiment in a line: NVS_ENZ_hCDK2: NovaScreen (NVS) Enzymatic Assay for human Cyclin-Cependent Kinase 2 (CDK2) (AID 2283144). Summed up: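 Compounds screened in duplicate at 25 uM, then in singleton concentration-response to a maximum of 50 uM, against recombinant CDK2; kinase activity read 1 hr after dosing by fluorescence with mobility-shift separation of substrate and product.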

The target in test [9] is human Caspase 8 (CASP8), CASP8 (gene 841) (UniProt Q14790). The experiment in a line: NVS_ENZ_hCASP8: NovaScreen (NVS) Enzymatic Assay for human Caspase 8 (CASP8) (AID 2283146). Summed up:
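The primary screen tested compounds in duplicate at a single 25 uM concentration, with actives followed up in concentration series. Activity of recombinant (E. coli) protease was measured by fluorescence 1 h post-dose, as signal loss against DMSO.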

Test [10] concerns the target human Casein Kinase 2- alpha 2 beta 2 (CK2a2b2), CSNK2A1 (gene 1457) (UniProt P68400). The experiment in a line: NVS_ENZ_hCK2a2b2: NovaScreen (NVS) Enzymatic Assay for human Casein Kinase 2- alpha 2 beta 2 (CK2a2b2) (AID 2283147). Summed up: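 Compounds were first screened in duplicate at 25 uM, and those passing the threshold were re-tested in concentration series up to a 50 uM maximum. Kinase activity of recombinant human CK2 α2β2 was measured 1 h after dosing by fluorescent substrate/product mobility-shift separation.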

Test [11] addresses human Casein Kinase 1-delta (CK1D), CSNK1D (gene 1453) (UniProt P48730). The test can be described thus: NVS_ENZ_hCK1D: NovaScreen (NVS) Enzymatic Assay for human Casein Kinase 1-delta (CK1D) (AID 2283148). The method, boiled down: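 Recombinant human CK1-delta, cell-free; fluorescent substrate with electrophoretic mobility-shift separation of product, read 1 h after dosing. Single 25 uM duplicate screen, then concentration-response up to 50 uM; loss of signal vs DMSO.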

Test [12] deals with human Colony Stimulating Factor 1 Receptor (CSF1R), CSF1R (gene 1436) (UniProt P07333). The test can be described thus: NVS_ENZ_hCSF1R: NovaScreen (NVS) Enzymatic Assay for human Colony Stimulating Factor 1 Receptor (CSF1R) (AID 2283150). The method, boiled down: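 Compounds screened in duplicate at 25 uM, then concentration-response (top 50 uM) for those passing threshold such as 30% inhibition; recombinant CSF1R activity measured 1 h post-dosing via fluorescent substrate/product mobility-shift separation, loss of signal versus DMSO.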

For test [13], the target named is human Ephrin type-A Receptor 1 (EphA1), EPHA1 (gene 2041) (UniProt P21709). The test can be described thus: NVS_ENZ_hEphA1: NovaScreen (NVS) Enzymatic Assay for human Ephrin type-A Receptor 1 (EphA1) (AID 2283158).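 Also: activity is signal loss versus DMSO meaning EphA1 kinase inhibition.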 Summed up: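 Chemicals first tested in duplicate at 25 uM against recombinant EphA1 with a fluorescent substrate; those passing threshold went to singleton dose-response topping at 50 uM. Activity read 1 h later as mobility-shift fluorescence, loss of signal relative to DMSO.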

Test [14] deals with Histone deacetylase 3 (Homo sapiens) (UniProt O15379). The test can be described thus: NVS_ENZ_hHDAC3: NovaScreen (NVS) Enzymatic Assay for human Histone Deacetylase 3 (HDAC3) (AID 2283163). Summed up:
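Cell-free enzyme format: loss of fluorescent product after mobility-shift separation, 1 h incubation, recombinant human HDAC3. Single 25 uM duplicate screen first, then concentration series to a 50 uM top for hits; DMSO as baseline.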

For test [15], the target named is Glycogen synthase kinase-3 beta (Homo sapiens) (UniProt P49841). The experiment in a line: NVS_ENZ_hGSK3b: NovaScreen (NVS) Enzymatic Assay for human Glycogen Synthase Kinase-3 beta (GSK3b) (AID 2283165). The method, boiled down: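 Recombinant enzyme with specific fluorescent substrate, 1 h, product separated by electrophoretic mobility shift. Primary duplicate screen at 25 uM; actives (e.g. 30% inhibition) followed in singleton concentration-response to 50 uM. Signal loss fitted versus DMSO.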

Test [16] concerns the target human FYN Proto-Oncogene, Src family Tyrosine Kinase (Fyn), FYN (gene 2534) (UniProt P06241). The test can be described thus: NVS_ENZ_hFyn: NovaScreen (NVS) Enzymatic Assay for human FYN Proto-Oncogene, Src family Tyrosine Kinase (Fyn) (AID 2283161). Summed up:
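Cell-free kinase activity read by fluorescence after mobility-shift separation of substrate and product, 1 h post-dose. Initial single concentration 25 uM in duplicate, then concentration-response follow-up; DMSO baseline.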

Test [17] concerns the target human Caspase 5 (CASP5), CASP5 (gene 838) (UniProt P51878). The test can be described thus: NVS_ENZ_hCASP5: NovaScreen (NVS) Enzymatic Assay for human Caspase 5 (CASP5) (AID 2283137). Summed up:
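Fluorescent substrate readout of CASP5 activity (loss-of-signal), measured 2 h post-dose. Protein expressed in E. coli. Primary screen duplicate at 25 uM; actives meeting threshold (e.g., 30% inhibition) rerun singleton, max 50 uM.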

Test [18] addresses human Elastase, ELANE (gene 1991) (UniProt P08246). The experiment in a line: NVS_ENZ_hElastase: NovaScreen (NVS) Enzymatic Assay for human Elastase (AID 2283153). Summed up: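 Concentration-response to 50 uM max, run singly for chemicals passing a threshold (e.g., 30% inhibition) in a duplicate 25 uM single-point screen. Neutrophil-derived human elastase, absorbance read-out of enzyme activity at 1.5 h; DMSO baseline.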

Chain of human Acid Phosphatase 1 (ACP1), ACP1 (gene 52) (P24666 whole entry, looked up): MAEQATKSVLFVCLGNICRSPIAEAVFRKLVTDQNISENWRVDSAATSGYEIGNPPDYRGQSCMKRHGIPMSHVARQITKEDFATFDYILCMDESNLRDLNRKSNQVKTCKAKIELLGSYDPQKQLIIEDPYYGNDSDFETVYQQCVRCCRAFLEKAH
Chain of human Caspase 4 (CASP4), CASP4 (gene 837) (P49662 whole entry, looked up): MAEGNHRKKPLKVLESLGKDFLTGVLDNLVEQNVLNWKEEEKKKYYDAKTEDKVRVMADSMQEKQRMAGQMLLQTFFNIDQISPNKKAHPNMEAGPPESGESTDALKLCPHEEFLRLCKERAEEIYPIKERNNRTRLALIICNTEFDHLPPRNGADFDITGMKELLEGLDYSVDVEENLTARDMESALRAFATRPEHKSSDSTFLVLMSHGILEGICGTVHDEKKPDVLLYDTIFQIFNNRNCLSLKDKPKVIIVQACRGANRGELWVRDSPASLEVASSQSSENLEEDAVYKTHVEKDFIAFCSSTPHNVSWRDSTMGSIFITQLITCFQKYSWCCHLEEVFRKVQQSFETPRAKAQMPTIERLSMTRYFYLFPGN
Chain of human Ephrin type-A Receptor 1 (EphA1), EPHA1 (gene 2041) (P21709 whole entry, looked up): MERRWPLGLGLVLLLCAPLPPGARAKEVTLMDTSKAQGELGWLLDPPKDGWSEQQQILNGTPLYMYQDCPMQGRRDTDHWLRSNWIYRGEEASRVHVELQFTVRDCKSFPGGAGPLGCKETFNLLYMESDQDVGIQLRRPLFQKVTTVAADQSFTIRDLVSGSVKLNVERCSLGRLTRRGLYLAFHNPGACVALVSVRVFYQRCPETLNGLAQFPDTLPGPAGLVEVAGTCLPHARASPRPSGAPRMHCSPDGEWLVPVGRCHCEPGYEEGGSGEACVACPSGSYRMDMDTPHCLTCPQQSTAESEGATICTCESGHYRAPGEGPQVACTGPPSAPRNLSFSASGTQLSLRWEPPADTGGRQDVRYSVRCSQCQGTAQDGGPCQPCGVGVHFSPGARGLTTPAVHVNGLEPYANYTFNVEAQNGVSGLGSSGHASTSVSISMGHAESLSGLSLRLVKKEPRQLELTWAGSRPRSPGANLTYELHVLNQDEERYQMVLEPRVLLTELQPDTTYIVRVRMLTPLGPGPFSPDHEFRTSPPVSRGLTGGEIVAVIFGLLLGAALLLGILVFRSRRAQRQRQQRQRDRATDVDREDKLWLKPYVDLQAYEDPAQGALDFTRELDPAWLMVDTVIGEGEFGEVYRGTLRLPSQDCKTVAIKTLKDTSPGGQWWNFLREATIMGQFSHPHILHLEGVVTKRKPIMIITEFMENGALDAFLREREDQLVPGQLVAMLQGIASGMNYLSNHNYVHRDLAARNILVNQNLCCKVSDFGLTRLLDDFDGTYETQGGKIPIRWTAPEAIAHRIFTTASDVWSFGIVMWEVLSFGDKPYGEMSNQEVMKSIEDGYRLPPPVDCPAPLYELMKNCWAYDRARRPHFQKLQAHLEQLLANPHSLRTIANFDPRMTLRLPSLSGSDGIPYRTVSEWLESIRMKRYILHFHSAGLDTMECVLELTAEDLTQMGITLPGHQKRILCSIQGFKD
Chain of human Caspase 5 (CASP5), CASP5 (gene 838) (P51878 whole entry, looked up): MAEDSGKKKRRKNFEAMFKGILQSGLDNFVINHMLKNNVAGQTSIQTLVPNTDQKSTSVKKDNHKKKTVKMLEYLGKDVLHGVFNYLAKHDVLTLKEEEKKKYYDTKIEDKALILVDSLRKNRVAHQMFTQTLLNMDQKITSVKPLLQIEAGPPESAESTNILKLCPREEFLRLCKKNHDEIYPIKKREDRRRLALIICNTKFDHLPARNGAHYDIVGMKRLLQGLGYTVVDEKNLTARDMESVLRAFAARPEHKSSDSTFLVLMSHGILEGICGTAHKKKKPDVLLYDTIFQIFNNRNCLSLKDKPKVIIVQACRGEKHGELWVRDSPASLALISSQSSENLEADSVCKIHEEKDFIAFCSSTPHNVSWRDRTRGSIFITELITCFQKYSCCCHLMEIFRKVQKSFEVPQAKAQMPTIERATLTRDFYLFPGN
Chain of human AKT serine/threonine Kinase 1 (AKT1), AKT1 (gene 207) (P31749 whole entry, looked up): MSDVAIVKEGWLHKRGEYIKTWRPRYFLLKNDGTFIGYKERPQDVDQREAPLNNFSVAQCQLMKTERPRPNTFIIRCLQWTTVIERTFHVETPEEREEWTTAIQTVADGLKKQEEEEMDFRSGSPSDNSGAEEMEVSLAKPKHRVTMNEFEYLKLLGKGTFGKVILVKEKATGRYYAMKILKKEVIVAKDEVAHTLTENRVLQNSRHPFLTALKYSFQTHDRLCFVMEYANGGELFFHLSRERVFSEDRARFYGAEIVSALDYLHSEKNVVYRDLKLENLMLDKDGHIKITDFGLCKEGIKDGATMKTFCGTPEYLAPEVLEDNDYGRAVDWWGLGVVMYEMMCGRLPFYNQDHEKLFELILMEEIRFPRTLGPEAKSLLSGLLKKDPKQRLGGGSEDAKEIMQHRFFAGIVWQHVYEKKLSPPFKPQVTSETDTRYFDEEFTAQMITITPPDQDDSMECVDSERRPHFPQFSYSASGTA
Chain of human Caspase 8 (CASP8), CASP8 (gene 841) (Q14790 whole entry, looked up): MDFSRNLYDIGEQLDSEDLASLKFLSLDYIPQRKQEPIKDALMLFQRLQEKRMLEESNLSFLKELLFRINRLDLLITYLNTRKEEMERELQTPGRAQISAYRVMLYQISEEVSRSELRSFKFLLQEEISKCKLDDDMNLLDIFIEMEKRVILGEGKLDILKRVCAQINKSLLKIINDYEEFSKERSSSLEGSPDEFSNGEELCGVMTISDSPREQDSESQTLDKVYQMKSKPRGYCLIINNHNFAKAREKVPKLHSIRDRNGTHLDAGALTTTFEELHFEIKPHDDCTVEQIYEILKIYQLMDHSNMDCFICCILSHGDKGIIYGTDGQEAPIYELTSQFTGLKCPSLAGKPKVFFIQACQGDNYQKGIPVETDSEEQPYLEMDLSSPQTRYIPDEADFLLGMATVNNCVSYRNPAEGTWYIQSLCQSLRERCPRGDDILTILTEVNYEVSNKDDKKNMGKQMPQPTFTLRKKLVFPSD
Chain of human Dual Specificity Protein Phosphatase 3 (DUSP3), DUSP3 (gene 1845) (P51452 whole entry, looked up): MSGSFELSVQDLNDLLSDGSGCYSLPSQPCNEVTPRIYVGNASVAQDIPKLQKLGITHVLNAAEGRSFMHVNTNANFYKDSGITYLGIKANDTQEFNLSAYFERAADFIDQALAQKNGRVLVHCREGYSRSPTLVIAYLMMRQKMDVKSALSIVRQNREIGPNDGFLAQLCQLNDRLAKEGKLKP
Chain of human Beta-secretase (BACE), BACE1 (gene 23621) (P56817 whole entry, looked up): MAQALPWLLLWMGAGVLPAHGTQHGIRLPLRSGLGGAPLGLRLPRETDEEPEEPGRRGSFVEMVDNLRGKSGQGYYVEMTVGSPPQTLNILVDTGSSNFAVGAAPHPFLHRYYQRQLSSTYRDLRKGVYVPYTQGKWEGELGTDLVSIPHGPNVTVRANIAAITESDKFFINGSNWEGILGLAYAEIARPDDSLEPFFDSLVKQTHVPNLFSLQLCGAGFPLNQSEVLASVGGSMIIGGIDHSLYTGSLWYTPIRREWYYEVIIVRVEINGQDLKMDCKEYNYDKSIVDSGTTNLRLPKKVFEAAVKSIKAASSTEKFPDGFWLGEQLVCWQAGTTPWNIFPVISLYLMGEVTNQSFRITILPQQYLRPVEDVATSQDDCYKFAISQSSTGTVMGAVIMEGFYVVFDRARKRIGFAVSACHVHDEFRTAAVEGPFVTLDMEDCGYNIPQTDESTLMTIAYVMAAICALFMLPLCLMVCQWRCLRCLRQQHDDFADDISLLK
Chain of human Esterase Plasma (ES), BCHE (gene 590) (P06276 whole entry, looked up): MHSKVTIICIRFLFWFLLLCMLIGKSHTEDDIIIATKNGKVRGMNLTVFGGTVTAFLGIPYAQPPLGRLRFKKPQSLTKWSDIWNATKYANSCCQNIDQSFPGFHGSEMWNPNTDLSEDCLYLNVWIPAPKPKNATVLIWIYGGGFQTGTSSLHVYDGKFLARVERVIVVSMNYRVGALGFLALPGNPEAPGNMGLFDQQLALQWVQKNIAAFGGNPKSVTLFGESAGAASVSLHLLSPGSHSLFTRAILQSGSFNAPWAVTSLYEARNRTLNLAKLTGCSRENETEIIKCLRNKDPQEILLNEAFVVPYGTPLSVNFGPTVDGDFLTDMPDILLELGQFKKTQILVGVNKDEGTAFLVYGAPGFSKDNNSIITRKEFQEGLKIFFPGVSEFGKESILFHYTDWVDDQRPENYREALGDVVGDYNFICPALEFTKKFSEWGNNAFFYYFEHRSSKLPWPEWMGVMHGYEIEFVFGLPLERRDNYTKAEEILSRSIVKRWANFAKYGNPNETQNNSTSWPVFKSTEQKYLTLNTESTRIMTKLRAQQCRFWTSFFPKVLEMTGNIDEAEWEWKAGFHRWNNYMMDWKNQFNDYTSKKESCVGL
Chain of Glycogen synthase kinase-3 beta (Homo sapiens) (P49841 whole entry, looked up): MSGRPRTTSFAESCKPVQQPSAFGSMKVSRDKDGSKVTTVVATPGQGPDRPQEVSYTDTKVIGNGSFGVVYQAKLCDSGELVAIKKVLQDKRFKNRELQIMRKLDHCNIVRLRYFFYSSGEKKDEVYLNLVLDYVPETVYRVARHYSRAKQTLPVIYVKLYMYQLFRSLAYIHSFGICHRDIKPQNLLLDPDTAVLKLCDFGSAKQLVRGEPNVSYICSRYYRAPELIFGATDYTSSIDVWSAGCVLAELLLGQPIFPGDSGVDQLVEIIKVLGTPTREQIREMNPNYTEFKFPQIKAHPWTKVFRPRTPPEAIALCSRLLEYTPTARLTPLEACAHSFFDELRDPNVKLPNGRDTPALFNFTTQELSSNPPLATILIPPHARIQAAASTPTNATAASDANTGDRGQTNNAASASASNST
Chain of human Elastase, ELANE (gene 1991) (P08246 whole entry, looked up): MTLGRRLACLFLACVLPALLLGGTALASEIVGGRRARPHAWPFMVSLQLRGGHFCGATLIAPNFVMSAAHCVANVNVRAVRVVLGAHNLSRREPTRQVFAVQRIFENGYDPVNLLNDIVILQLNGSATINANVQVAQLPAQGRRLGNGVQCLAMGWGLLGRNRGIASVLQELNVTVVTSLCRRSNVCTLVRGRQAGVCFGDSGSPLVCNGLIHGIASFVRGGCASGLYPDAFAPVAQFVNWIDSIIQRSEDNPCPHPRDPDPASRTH

For the compound `CCN(CC)C(=O)c1cccc(C)c1`, the call in test [1] was inactive.

Consider `COC(=O)CSc1cc(N=c2sc(=O)n3n2CCCC3)c(F)cc1Cl`, for which the compound was called inactive in test [2], in [3] and in [1].

As to `S=C(S)NCCNC(=S)S.[Mn+2].[S-]C([S-])=NCCN=C([S-])[S-].[Zn+2]`, the concentration at half-maximal activity (AC50) was 4.22 µM (active) and 4.27 µM (active) in test [4]; 683 nM (active) and 1.49 µM (active) in test [5]; 9.11 µM (active) in test [6]; 1.64 µM (active) and 1.94 µM (active) in test [7]; 0.179 µM (active) in test [8]; 0.879 µM (active) in the test with CDK2 (gene 1017). The AC50 in test [10] was 5.4 µM (active); in [11], 18.2 µM (active) and 33.6 µM (active); in test [12], 963 nM (active) and 315 nM (active) and 12.9 µM (active); in [13] it was 43.5 µM (active); in [14], 10 µM (active) and 445 nM (active); in test [15], 1.08 µM (active) and 3.32 µM (active) and 678 nM (active). The compound was classed as inactive (with Caspase-3 (Homo sapiens); in [8]; in test [9]; in test [13]).

Turning to `O=C(c1ccc(O)cc1O)c1ccc(O)cc1O`, the compound was called inactive in [6] and in [14]. Further, the half-maximal activity concentration (AC50) was 17 µM (active) in the test with CDK2 (gene 1017); 17.3 µM (active) in [11]; 11.6 µM (active) in test [12]; 25 µM (active) in test [13]; 15.1 µM (active) in test [16]; 25 µM (active) in test [15].

As for `COc1nc(C)nc(NC(=O)NS(=O)(=O)c2ccccc2OCCCl)n1`, in [5], the result was inactive.

Take `N[C@@H](Cc1cc(I)c(Oc2ccc(O)c(I)c2)c(I)c1)C(=O)O`: the concentration at half-maximal activity (AC50) in test [17] was 8.73 µM (active); in test [6], 25.9 µM (active); in test [2], 6.35 µM (active). Also, the call (in the test with CDK2 (gene 1017); in test [18]; in test [13]) was inactive.

Consider `CCNc1nc(N)nc(Cl)n1`, for which, in test [11], the AC50 was 22.1 µM (active). For the same compound, in test [12], the call was inactive.

For the compound `C#CCOC(=O)[C@@H](C)Oc1ccc(Oc2ncc(Cl)cc2F)cc1`, the call in [2] and in test [18] was inactive.

As for `O=C(c1ccccc1)C1CCCCC1`, the call in [13] was inactive.

`COC(=O)c1c(Cl)nn(C)c1S(=O)(=O)NC(=O)Nc1nc(OC)cc(OC)n1`: the AC50 in test [11] is 21.1 µM (active).

As to `CN(C)C(=O)Nc1ccc(Cl)c(Cl)c1`, in test [5], the result was inactive.

As for `Oc1ccc(C(c2ccc(O)cc2)C(Cl)(Cl)Cl)cc1`, the values for the concentration at half-maximal activity (AC50) in test [17] and in test [6] were 10.1 µM (active) and 4.96 µM (active), respectively. Also, the compound was called inactive in test [3].

For the compound `CC(C)(c1ccc(O)cc1)c1ccc(O)cc1`, the outcome in [9] and in test [1] was inactive. In addition, the concentration at half-maximal activity (AC50) in test [11] was 25.4 µM (active).

For the compound `O=C(O)C1(C(=O)Nc2ccc(Cl)cc2Cl)CC1`, the AC50 in test [4] is 39.2 µM (active); in test [17] it was 3.02 µM (active); with CDK2 (gene 1017), 7.29 µM (active); in test [9], 7.55 µM (active); in test [10], 12.7 µM (active). In addition, the compound was classed as inactive in test [12] and in [15].
